# Results: PubChem BioAssay (Tox21)
# Results filed as inconclusive are left out. Active and inactive are the calls of the source. Calls follow the shape of the dose curve; as a rule, active = well fitted curve in the direction sought with a large enough effect in the repeat runs; inconclusive = weak or mixed curves; inactive = no such curve, though single readings can be large; an effect the other way counts as inactive or inconclusive.
# Experiment: qHTS assay to identify small molecule antagonists of the thyroid receptor (TR) signaling pathway - cell viability counter screen (AID 743064); also: nearly all actives have a fitted effect of over 50% in size
# Settings: GH3.TRE-Luc viability, CellTiter-Fluor, 24 h; series mostly up to 70.3 µM; activity change, negative = cytotoxic: at the top concentration
# Summary of the method: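 Counter screen for cytotoxicity: compound plus T3 (1 nM final) on GH3.TRE-Luc cells, 23.5 h at 37 °C, then fluorescence viability readout with CellTiter-Fluor.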
# % is scaled to controls: 0 for no effect and ±100 for the full control effect.
row,Structure (SMILES),"activity change, negative = cytotoxic"
1,CC(=O)C1CCCCC1=O (stereo unspecified),-1.08% (inactive)
2,C=CC(C)(CCC=C(C)C)OC(=O)CC (stereo unspecified),4.47% (inactive)
3,CCCCN1C=CN(C)C1,23.4% [at 32.5 µM] (inactive)
4,Cc1ccc(-c2ncc(Cl)cc2-c2ccc(S(C)(=O)=O)cc2)cn1,9.88% (inactive)
5,C=COCC1CCC(COC=C)CC1 (stereo unspecified),-0.766% (inactive)
6,O=S(=O)(O)c1cccc(S(=O)(=O)O)c1,16.8% (inactive)
7,O=C(CO)[C@@H](O)[C@H](O)[C@@H](O)CO,37.9% (inactive)
8,CCCCCCCC1CCCC1=O (stereo unspecified),-1.94% (inactive)
9,C=CCOCC(O)CO (stereo unspecified),-0.168% (inactive)
10,O=C(O)Cc1csc(-c2ccc(Cl)cc2)n1,-2.37% (inactive)
11,CCC(C)(CCCC(C)C)OC(C)=O (stereo unspecified),-3.01% (inactive)
12,CC(=O)Oc1cccc(C)c1,16.1% (inactive)
13,[K+],0.843% (inactive)
14,CC(C)=CCC/C(C)=C/C#N,7.48% [at 95 µM] (inactive)
15,CCOC(=O)COc1cc(-n2ncc(C(F)(F)F)c(C)c2=O)c(F)cc1Cl,-1.21% (inactive)
16,C=CC(=O)OCCCl,-13.4% [at 95 µM] (inactive)
17,C1CCC2(CCCCO2)OC1,3.42% (inactive)
18,O=C(O)CNC(=O)c1ccc(CO)o1,3.91% (inactive)
19,Cc1cccc(C)c1NC(=O)CC12CCCN1CCC2,-0.76% (inactive)

row,Structure (SMILES),"activity change, negative = cytotoxic"
1,CCCC[N+](C)(CCCC)CCCC,-2.22% (inactive)
2,CC(C)(N)C#N,15.4% [at 95 µM] (inactive)
3,CCCCN(CCC(=O)OCC)C(C)=O,4.31% (inactive)
4,CO[Si](C)(OC)c1ccccc1,-2.44% (inactive)
5,CCCCCCCCCCCCCCCCCCO,28.4% (inactive)
6,CCC1C(=O)OCC1Cc1cncn1C (stereo unspecified),7.18% (inactive)
7,O=S(=O)(O)c1cc(O)c(O)c(S(=O)(=O)O)c1,7.52% (inactive)
8,CCCCCC(=O)OCCc1ccccc1,3.34% (inactive)
9,O=C(O)c1cc(C(=O)O)cc(C(=O)O)c1,1.07% [at 95 µM] (inactive)
10,CCCCOCCOC(=O)COc1cc(Cl)c(Cl)cc1Cl,7.23% (inactive)
11,OCCCCCO,16.4% [at 95 µM] (inactive)
12,CN(C)CCN(C)CCN(C)C,13.2% (inactive)
13,CC(=O)c1cnccn1,0.669% [at 95 µM] (inactive)
14,CCCCOC(=O)CCC(C)=O,-2.45% (inactive)
15,CC(C)c1ccc2ncccc2c1,29% (inactive)
16,CCOC(=O)COC(=O)c1ccccc1C(=O)OCC,2.2% (inactive)
17,CCCCCCCCCCOc1cc2c(=O)c(C(=O)OCC)c[nH]c2cc1OCC,17.2% (inactive)
18,CCN[C@H]1C[C@H](C)S(=O)(=O)c2sc(S(N)(=O)=O)cc21,9.64% (inactive)
19,CCNS(=O)(=O)c1ccc(C)cc1,0.162% [at 95 µM] (inactive)

# Experiment: qHTS assay to identify small molecule antagonists of the thyroid receptor (TR) signaling pathway (AID 743065); also: nearly all actives have a fitted effect of over 55% in size
# Settings: GH3.TRE-Luc, T3-stimulated luciferase inhibition, 23.5 h; series mostly up to 70.3 µM; activity, negative = inhibition: at the top concentration
# Summary of the method: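 Antagonism measured as loss of luciferase signal in GH3 cells stably carrying a TRE-luciferase reporter, co-treated with compound and T3 (1 nM final) for 23.5 h at 37 C. Viability was read in the same well by CellTiter-Fluor.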
row,Structure (SMILES),"activity, negative = inhibition"
1,CC(=O)C1CCCCC1=O (stereo unspecified),2.59% (inactive)
2,C=CC(C)(CCC=C(C)C)OC(=O)CC (stereo unspecified),5.98% (inactive)
3,CCCCN1C=CN(C)C1,7.03% [at 32.5 µM] (inactive)
4,Cc1ccc(-c2ncc(Cl)cc2-c2ccc(S(C)(=O)=O)cc2)cn1,-15.2% (inactive)
5,C=COCC1CCC(COC=C)CC1 (stereo unspecified),-0.651% (inactive)
6,O=S(=O)(O)c1cccc(S(=O)(=O)O)c1,22.9% (inactive)
7,O=C(CO)[C@@H](O)[C@H](O)[C@@H](O)CO,15.3% (inactive)
8,CCCCCCCC1CCCC1=O (stereo unspecified),-4.57% (inactive)
9,C=CCOCC(O)CO (stereo unspecified),4.64% (inactive)
10,O=C(O)Cc1csc(-c2ccc(Cl)cc2)n1,1.1% (inactive)
11,CCC(C)(CCCC(C)C)OC(C)=O (stereo unspecified),-0.755% (inactive)
12,CC(=O)Oc1cccc(C)c1,8.56% (inactive)
13,[K+],-3.74% (inactive)
14,CC(C)=CCC/C(C)=C/C#N,0.175% [at 95 µM] (inactive)
15,CCOC(=O)COc1cc(-n2ncc(C(F)(F)F)c(C)c2=O)c(F)cc1Cl,-6.74% (inactive)
16,C=CC(=O)OCCCl,-11.4% [at 95 µM] (inactive)
17,C1CCC2(CCCCO2)OC1,10.6% (inactive)
18,O=C(O)CNC(=O)c1ccc(CO)o1,-3.05% (inactive)
19,Cc1cccc(C)c1NC(=O)CC12CCCN1CCC2,4.21% (inactive)

row,Structure (SMILES),"activity, negative = inhibition"
1,CCCC[N+](C)(CCCC)CCCC,0.0322% (inactive)
2,CC(C)(N)C#N,12% [at 95 µM] (inactive)
3,CCCCN(CCC(=O)OCC)C(C)=O,3.54% (inactive)
4,CO[Si](C)(OC)c1ccccc1,0.206% (inactive)
5,CCCCCCCCCCCCCCCCCCO,0.255% (inactive)
6,CCC1C(=O)OCC1Cc1cncn1C (stereo unspecified),4.55% (inactive)
7,O=S(=O)(O)c1cc(O)c(O)c(S(=O)(=O)O)c1,5.57% (inactive)
8,CCCCCC(=O)OCCc1ccccc1,-0.0208% (inactive)
9,O=C(O)c1cc(C(=O)O)cc(C(=O)O)c1,4.28% [at 95 µM] (inactive)
10,CCCCOCCOC(=O)COc1cc(Cl)c(Cl)cc1Cl,-24.1% (inactive)
11,OCCCCCO,7.94% [at 95 µM] (inactive)
12,CN(C)CCN(C)CCN(C)C,2.55% (inactive)
13,CC(=O)c1cnccn1,15.8% [at 95 µM] (inactive)
14,CCCCOC(=O)CCC(C)=O,-3.18% (inactive)
15,CC(C)c1ccc2ncccc2c1,12% (inactive)
16,CCOC(=O)COC(=O)c1ccccc1C(=O)OCC,2.38% (inactive)
17,CCCCCCCCCCOc1cc2c(=O)c(C(=O)OCC)c[nH]c2cc1OCC,8.56% (inactive)
18,CCN[C@H]1C[C@H](C)S(=O)(=O)c2sc(S(N)(=O)=O)cc21,-0.0892% (inactive)
19,CCNS(=O)(=O)c1ccc(C)cc1,14.3% [at 95 µM] (inactive)
